Screens: PubChem, The Scripps Research Institute Molecular Screening Center
Only some compounds are listed: those with a hit (about 4.1% of all), similar ones and a draw of the others.
PRMT1 FP inh: PRMT1 methyltransferase inhibitors, primary screen, biochemical, fluorescence polarization; inhibition, % at 2.79 µM; AID 652257, 2013; hit rate 1.3% among 370,000; recombinant PRMT1, activity-based probe fluorescence polarization;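 active means inhibition above about 21% made by adding two undisclosed values, limit read from the data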
ABHD5 PLIN5 PPI: ABHD5-PLIN5 interaction inhibitors, primary screen, cell lysate, split luciferase complementation, luminescence | Perilipin-5 (Homo sapiens) + 1-acylglycerol-3-phosphate O-acyltransferase ABHD5 (Homo … | Split G. princeps luciferase complementation, 4 h | inhibition, % at 4 µM | hit rate 0.78% among 360,000;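 active means inhibition above the mean inhibition across every tested compound plus 3 SD, cut at about 22% in these data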;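 further: 0% = DMSO only wells and the 100% control is not disclosed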
LEDGF integ inh: blockers of LEDGF/p75-dependent integrase strand transfer – biochemical, TR-FRET, high throughput, primary screen; TR-FRET IN-LEDGF/p75 DNA integration, Eu/Cy5; inhibition, % at 3.7 µM; hit rate 0.64% among 370,000; AID 743269, 2014;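 active means inhibition above the screen-wide mean plus 3 SD, cut at about 13% in these data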;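 further: signal is the Cy5 over europium emission ratio at 671 and 618 nm; 0% = plate median of compound wells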
rCAG binder: binders of r(CAG) RNA repeats, primary screen, biochemical, fluorescence; r(CAG) RNA repeat, TO-PRO-1 dye displacement fluorescence; inhibition, % at 3 µM; hit rate 1.3% among 370,000; AID 651821, 2012;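 active means inhibition above the plate cutoff, the mean of all test compounds on that plate plus 3 SD, cut at about 35% in these data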;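 further: 0% = DMSO alone and 100% = 100 µM mitoxantrone as full dye displacement; higher means more dye released from RNA so lower well fluorescence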
UHRF1 binding: UHRF1 methylated DNA binding inhibitors, primary screen, counter-screen for MBD2 inhibitor project, biochemical, TR-FRET, human UHRF1, single concentration; AID 687016, 2013; E3 ubiquitin-protein ligase UHRF1 (Homo sapiens), Q96T88; hit rate 0.75% among 370,000; inhibition, % at 4.4 µM; UHRF1 binding to methylated oligo; in the data active means inhibition above about 21%;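 further: UHRF1 SRA domain binding a hemimethylated CpG hairpin DNA probe; 0% = median of test compound wells and 100% = reference inhibitor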
MBD2 DNA inh: inhibitors of MBD2 binding to methylated DNA, primary screen, biochemical, TR-FRET, DNA-binding domain, human; Methyl-CpG-binding domain protein 2 (Homo sapiens), Q9UBB5; MBD2 binding to methylated oligonucleotide; inhibition, % at 4.4 µM; hit rate 0.31% among 370,000; AID 686964, 2013; in the data active means inhibition above about 13%
Target sequence (Q9UBB5 whole entry, looked up, the tested form may be a part): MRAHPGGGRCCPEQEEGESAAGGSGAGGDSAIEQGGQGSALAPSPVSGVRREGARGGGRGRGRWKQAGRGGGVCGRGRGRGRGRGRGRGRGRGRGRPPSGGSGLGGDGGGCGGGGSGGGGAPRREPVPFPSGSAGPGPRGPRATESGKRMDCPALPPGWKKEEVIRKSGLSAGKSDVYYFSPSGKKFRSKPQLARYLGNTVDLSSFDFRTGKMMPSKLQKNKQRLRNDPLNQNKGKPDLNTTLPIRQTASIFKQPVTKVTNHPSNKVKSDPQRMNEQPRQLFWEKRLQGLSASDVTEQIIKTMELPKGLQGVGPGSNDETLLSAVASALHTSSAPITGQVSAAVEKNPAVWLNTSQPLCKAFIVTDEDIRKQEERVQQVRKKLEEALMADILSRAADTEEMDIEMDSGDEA
rCAG binder conf: small molecules binding CAG repeat RNA – biochemical, fluorescence, confirmation; inhibition, % at 3 µM; shares compounds with rCAG binder; r(CAG) RNA repeat, TO-PRO-1 dye displacement fluorescence; hit rate 70% among 4,300;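 active means inhibition above a per-plate cutoff, the mean inhibition of sample wells plus 3 SD, cut at about 35% in these data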;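 further: loss of TO-PRO-1 fluorescence as compound displaces dye from 1x1 AA loop RNA; 0% = DMSO only wells and 100% = 100 µM mitoxantrone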
dCAG dye counter: displacement of TO-PRO-1 from CAG DNA duplex, counter-screen for rCAG RNA repeat binder project, biochemical, fluorescence, TO-PRO-1 dye, d(CAG) DNA oligo; shares compounds with rCAG binder; AID 652068, 2013; inhibition, % at 3 µM; hit rate 94% among 4,300; d(CAG) DNA oligo TO-PRO-1 dye displacement;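 active means inhibition above its plate's cutoff, the mean test-well inhibition plus 3 SD, cut at about 4.8% in these data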;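 further: 0% = DNA dye mix with DMSO and 100% = 100 µM mitoxantrone; hits displace the dye from DNA and so lower well fluorescence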
PRMT1 inh conf: PRMT1 methyltransferase inhibitors, confirmation, biochemical, fluorescence polarization, triplicate; shares compounds with PRMT1 FP inh; recombinant His-PRMT1, activity-based probe fluorescence polarization; inhibition, % at 2.79 µM; hit rate 42% among 3,300;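 active means mean inhibition across replicates above the hit cutoff derived for the earlier primary screen, cut at about 22% in these data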
An asterisk follows results filed as active; / = no result given.

SMILES	PRMT1 FP inh	ABHD5 PLIN5 PPI	LEDGF integ inh	rCAG binder	UHRF1 binding	MBD2 DNA inh	rCAG binder conf	dCAG dye counter	others
O=C(CN1C(=O)S/C(=C\c2cccs2)C1=O)Nc1ccc(O)cc1C(=O)O	32*	0	2	68*	2	-3	49*	15*	PRMT1 inh conf=4
CN(CCO)c1nc(N)c2c(N)nc3c(c2c1C#N)CC(=O)N3Cc1cccs1	27*	8	0	38*	1	-19	8	9.2*	PRMT1 inh conf=1
C[C@H](CO)N1C[C@H](C)[C@@H](CN(C)C(=O)Nc2cccc(F)c2)OCc2cn(nn2)CCCC1=O	-2	/	-2	0	-1	-3	/	/
Nc1nc2c(ncn2[C@@H]2O[C@H](C(=O)N[C@H](Cc3ccccc3)C(=O)NCCCc3ccccc3)[C@@H](O)[C@H]2O)c(=O)[nH]1	-3	/	7	11	4	2	/	/
COC[C@@H]1CCCN1c1ccc2c(c1)O[C@@H]1CCN(C1)S2(=O)=O	0	/	1	0	9	7	/	/
O=C(N/N=C/C(Cl)=C/c1ccc([N+](=O)[O-])cc1)C(=O)Nc1ccccc1C(=O)O	7	6	-3	52*	0	2	46*	19*
COc1cccc(C2NC(=S)NC(C)=C2C(C)=O)c1 (configuration not stated)	-1	/	3	3	2	1	/	/
CCc1ccc(Nc2nnc(SCC(=O)Nc3ccc(C(=O)O)cc3)s2)cc1	2	-7	1	36*	0	-2	22	5.0*
CC(C)(C)OC(=O)NCc1cc(F)ccc1/C=C/S(=O)(=O)NCc1ccccc1	6	/	0	1	-2	-1	/	/
O=C(NC(C(=O)N/N=C/c1cc([N+](=O)[O-])ccc1O)c1n[nH]c(=O)c2ccccc12)c1ccccc1 (configuration not stated)	3	-7	-8	84*	-5	-5	66*	28*
COC(=O)[C@]12C[C@H](CC(=O)NCc3cccc4ccccc34)C(=O)N(Cc3ccc4c(c3)OCO4)C1=C[C@H](C(C)C)O[C@@H]2C1CC1	4	/	-3	8	0	2	/	/
O=C(CN1C(=O)S/C(=C\c2cc(Cl)c(O)c(Cl)c2)C1=O)Nc1ccccc1	-2	-3	1	48*	0	-4	50*	16*
COc1ccc(OC)c(CN2C(=O)CSCC2(C)c2nnnn2C2CCCC2)c1 (configuration not stated)	-5	/	3	1	-4	-8	/	/
COc1cc(OC)cc(-c2c(C#Cc3ccsc3)c3cc(-c4ccc5[nH]ccc5c4)ccc3n2C)c1	-2	2	1	37*	1	2	33	22*
CCN(CC)S(=O)(=O)c1cccc(-c2n[nH]c(=S)n2/N=C/c2ccc(OC(F)F)cc2)c1	51*	-4	-3	78*	-1	-3	64*	22*	PRMT1 inh conf=34*
CCOC(=O)C1=C(C)N=c2s/c(=C/c3ccc(OCC(=O)O)c(OC)c3)c(=O)n2C1c1ccc(Cl)cc1 (configuration not stated)	34*	4	2	44*	-3	7	54*	16*	PRMT1 inh conf=22*
Cc1nn(C)c(C(=O)Sc2cccc(Cl)c2)c1[N+](=O)[O-]	7	3	-7	-3	5	5	/	/
O=C(NC(C(=O)N/N=C/c1cccc2ccccc12)c1n[nH]c(=O)c2ccccc12)c1ccccc1 (configuration not stated)	0	1	-3	14	-2	-5	/	/
O=C(O)/C=C/c1cn(-c2ccccc2)nc1-c1ccccc1	8	2	1	18	3	8	/	/
COc1ccccc1CCNC(=O)CSc1nc2c([nH]1)c(=O)n(C)c(=O)n2C	-5	/	-4	4	-1	0	/	/
O=C(Nc1nc(Cc2ccccc2)c(-c2ccccc2)n1Cc1ccccc1)c1ccccc1	0	/	10	9	1	-1	/	/
Clc1ccc(-c2ccc(-c3nn4c(-c5ccco5)nnc4s3)o2)cc1	6	4	6	35*	-2	-2	12	9.1*
CCOC(=O)[C@]12CCCC3=C1N(CCC3)C(=O)[C@@H](CC(=O)NCc1ccc(C)o1)C2	1	/	2	-1	-4	1	/	/
NNc1nc2sc3c(c2c(=O)[nH]1)CCc1ccccc1-3	61*	-10	6	44*	1	-7	15	8.4*	PRMT1 inh conf=5
COc1ccc(N2C(=O)C3C(c4ccc(C(=O)O)cc4)NC(Cc4ccccc4)(C(=O)O)C3C2=O)c([N+](=O)[O-])c1 (configuration not stated)	13	-4	2	37*	1	0	18	6.6*
SMILES	PRMT1 FP inh	ABHD5 PLIN5 PPI	LEDGF integ inh	rCAG binder	UHRF1 binding	MBD2 DNA inh	rCAG binder conf	dCAG dye counter	others
CCOC(=O)c1c(-c2ccc(C)c(C)c2)csc1NC(=O)C1CC=CCC1C(=O)O (configuration not stated)	5	0	5	44*	1	3	58*	19*
COCCCNc1nc2ccccc2nc1NS(=O)(=O)c1cc(Cl)ccc1Cl	2	-1	4	50*	-1	1	48*	15*
CCOC(=O)[C@]12CCCC=C1N(Cc1ccc(OC)cc1)C(=O)[C@@H]2CC(=O)NCc1ccc(C)o1	-6	/	2	0	-1	2	/	/
COc1ccc(N=Cc2ccccc2O)cc1	-3	0	-1	2	-1	0	/	/
Cc1cc(NS(=O)(=O)c2ccc(NC(=O)C(C)Oc3ccccc3Cl)cc2)no1 (configuration not stated)	0	-13	-1	36*	1	-1	19	3
O=C(Nc1cccc(Cl)c1)Nc1nc(-c2ccccc2)cs1	0	1	2	50*	1	-3	21	20*
CCN(CC)S(=O)(=O)c1cccc(-c2n[nH]c(=S)n2/N=C/c2ccc(OC)cc2)c1	59*	-12	-2	50*	1	4	46*	12*	PRMT1 inh conf=30*
